# Compound activity deposited in PubChem BioAssay by several laboratories.
# DAX1 inh: inhibits human nuclear receptor DAX1; HEK293 Gal4-DAX1 luciferase reporter, luminescence; inhibition, % at 6.75 µM; hit rate 0.99% among 340,000;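 active = inhibition above the mean over all tested compounds plus 3 SD, cut at about 4.2% in these data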;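 note: 0% = DAX1-transfected cells with DMSO and 100% = empty-vector control cells with DMSO; inhibition shows as a rise in luminescence from relieved DAX1 repression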
# Target sequence (P51843 207-470 limits assumed): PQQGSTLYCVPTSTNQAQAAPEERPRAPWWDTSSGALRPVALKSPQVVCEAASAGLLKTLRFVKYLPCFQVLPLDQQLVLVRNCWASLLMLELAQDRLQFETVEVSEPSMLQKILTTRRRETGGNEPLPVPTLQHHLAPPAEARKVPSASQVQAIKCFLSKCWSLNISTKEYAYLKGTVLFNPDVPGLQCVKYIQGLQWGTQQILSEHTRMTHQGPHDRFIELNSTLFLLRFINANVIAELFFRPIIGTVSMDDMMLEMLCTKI
# FXN GAA850 act: frataxin GAA850 promoter activation | hit rate 0.56% among 360,000 | activation, % at 6 µM | AID 540364 | HEK293 lucGAA850 FXN promoter luciferase reporter, 24 h; percent of 10 µM SAHA response;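 active = activation above the average of all compounds screened plus 3 SD, cutoff fixed separately per campaign, cut at about 7.5% in these data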;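 note: 0% = DMSO wells and 100% = 10 µM SAHA wells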
# AHR act: activators of human aryl hydrocarbon receptor; P35869; AHR-responsive luciferase reporter cells, luminescence; activation, % at 5 µM; hit rate 2.5% among 320,000; in the data active = activation above about 47%;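 note: 0% = vehicle wells and 100% = reference agonist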
# HSF1 inhib: HSF1 inhibition. NIH3T3-HGL HSE-luciferase, MG132-induced, luminescence 8 h; stronger effect = lower value. activity change, negative = inhibition, % at 7.5 µM (by protocol). hit rate 0.77% among 300,000. AID 2098;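 active = more than half of replicate wells show activity change below -50%, luminescence cut by over half; inconclusive = some wells, but at most half, below -50%; inactive = no replicate well below -50%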;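 note: luciferase reports HSF-1 transcriptional activity via heat shock element; 0% = median of DMSO wells and -100% = zero luminescence signal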
# HSF1 activator: increases HSF-1 driven luciferase reporter signal. NIH3T3-HGL HSF-1 luciferase reporter, MG132, 8 h; 100% = twice DMSO control signal. activation, % at 9 µM. hit rate 1.7% among 300,000;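 active = mean replicate activation of at least 50% with a set share of replicates each reaching 50%; inconclusive = only one of those two conditions met; inactive = mean below 50% and too few replicates reaching it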;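 note: 0% = median of the neutral control wells and 100% = twice that signal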
# GAA30 FXN cntr: counter-screen for GAA850 frataxin promoter activators: GAA30 promoter activation; AID 588350; hit rate 66% among 1,900; activation, % at 6 µM; HEK293 lucGAA30 FXN promoter luciferase, 24 h; DMSO = 0%, 5 µM ipriflavone = 100%; shares compounds with FXN GAA850 act;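 active = mean activation above the mean of solvent-only control wells plus 3 SD, cut at about 22% in these data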;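 note: counterscreen of GAA850 promoter hits where activity marks nonselective or luminescence artifacts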
# GAA850 confirm: GAA850 FXN promoter activation confirmation | shares compounds with FXN GAA850 act | HEK293 lucGAA850 FXN promoter luciferase reporter, 24 h; 100% = activation by SAHA | activation, % at 6 µM | hit rate 86% among 1,900 | AID 588351;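 active = mean activation above a set limit taken from the primary screen, cut at about 8% in these data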;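 note: 0% = DMSO wells and 100% = 10 µM SAHA wells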
# * marks the source's active call; other numbers are inactive results; ? = inconclusive; . = no result shown. Rows were chosen to be rich in hits. Some 5.4% of all compounds tested hit in one or more screens of this group.
SMILES,DAX1 inh,FXN GAA850 act,AHR act,HSF1 inhib,HSF1 activator,GAA30 FXN cntr,GAA850 confirm
c1ccc(CNc2nc(NCc3ccccc3)c3sccc3n2)cc1,.,10.2*,.,.,.,46.1*,16.6*
COC(=O)N=Nc1c(O)[nH]c2ccc(Br)cc12,1.4,10.5*,69.5*,0.6,5.8,143.9*,32.1*
Nc1cccn2c(-c3ccc(Cl)c(Cl)c3)cnc12,3.5,11.9*,22.4,22.8,70.0*,111.1*,42.7*
CSC(=S)NN=C(C)c1cccc(C)n1,-0.7,16.4*,.,.,.,-115.2,-33.7
CCOC(=O)c1[nH]c2ccc(OC)cc2c1NC(=O)c1ccccc1C(=O)O,4.3*,8.0*,1.3,14.6,28.5,28.5*,12.8*
COc1c(F)c(F)c(C(=O)Nc2ccccc2N2CCN(C(=O)C(C)C)CC2)c(F)c1F,0.4,10.5*,45.1,-2.9,29.2,7.8,3.1
CCCCC(=O)Nc1ccc2c(c1)nc(CCN1CCN(C)CC1)n2C,-1.6,-0.1,-2.1,-1.7,10.3,.,.
CCn1c(=O)c(C(=O)NCc2ccccc2)c(O)c2ccccc21,-0.1,2.0,6.8,7.9,7.1,.,.
c1cn2c(Nc3ccc4c(c3)OCCO4)c(-c3ccc(N4CCOCC4)cc3)nc2cn1,2.0,8.8*,22.9,3.0,-16.2,55.5*,17.9*
Nc1ccccc1Nc1cccc(C(F)(F)F)c1,-2.7,8.7*,2.9,1.3,2.7,-0.7,9.6*
N#Cc1nc(-c2ccc(Cl)cc2)oc1NCCc1ccccn1,1.2,4.8,2.1,18.4,26.3,.,.
N#C/C(=C/c1ccc(O)c(O)c1)c1nc2ccccc2[nH]1,2.5,9.2*,31.0,8.8,32.0,101.9*,38.6*
CC(=O)c1cccc(NC(=O)CSc2nnc(-c3ccncc3)o2)c1,0.8,0.6,3.3,.,.,.,.
S=C(NCc1ccncc1)Nc1ccc(Cl)cc1Cl,1.0,-0.9,13.4,9.1,26.7,.,.
COCCNC(=S)N/N=C(\C)c1ccc2cc(OC)ccc2c1,-1.6,1.4,27.3,-3.2,12.9,.,.
CC1CCN(C(=O)CN2C(=O)C(=O)c3ccccc32)CC1,0.1,13.2*,1.2,-5.6,-6.8,22.5*,8.3*
CCn1cc(S(=O)(=O)c2ccc(Cl)cc2)c(=O)c2cc(OC)ccc21,-0.9,-0.8,-1.5,0.3,1.9,.,.
Cc1sc(NC(=O)CSc2nnc(-c3ccccc3)o2)c(C#N)c1C,-0.4,1.4,2.5,26.6,43.2,.,.
O=[N+]([O-])c1ccc(N/N=C/c2cccc(O)c2O)cc1,-0.4,15.1*,2.9,12.0,25.1,77.3*,39.6*
Oc1ccccc1C=NNC(=S)NC1CC2C=CC1C2 (stereo unspecified),2.9,1.3,.,.,.,.,.
CCc1cccc2c(C(=O)CCl)c[nH]c12,0.3,8.2*,27.1,11.0,11.7,31.2*,21.2*
Cc1cccc(C)c1NC(=O)c1ccc([N+](=O)[O-])s1,0.0,-2.0,1.2,15.8,?,.,.
O=C(CC1C(=O)NCCN1Cc1cccc(Oc2ccccc2)c1)NCCc1ccccn1 (stereo unspecified),-1.1,3.0,0.5,-3.4,1.7,.,.
Cc1nnc(SCC(=O)c2cc(C)n(-c3ccc4c(c3)OCO4)c2C)s1,-1.3,11.0*,7.5,-7.4,32.8,66.2*,26.4*
CC(=O)Nc1ccc(N/C=C/C(=O)c2ccc(C)o2)cc1,0.2,8.9*,-2.3,-2.1,-4.1,94.8*,30.3*
SMILES,DAX1 inh,FXN GAA850 act,AHR act,HSF1 inhib,HSF1 activator,GAA30 FXN cntr,GAA850 confirm
CCc1ccc(NC(=O)CCn2nc(C)c(S(=O)(=O)N3CCCCC3)c2C)cc1,0.1,7.6*,2.0,14.9,30.8,6.9,8.6*
COc1ccc(N2C(=O)c3ccccc3NC2(C)C)cc1,0.3,5.1,2.6,9.9,24.3,.,.
CCN(CC(O)c1cccc(O)c1)C(=O)C12CC3CC(CC(C3)C1)C2 (stereo unspecified),0.2,18.9*,-0.5,-0.2,-5.2,32.5*,22.6*
Cc1ccc(-c2noc(C3CCCN(C(=O)c4ccccc4Br)C3)n2)o1 (stereo unspecified),-0.3,2.3,4.7,-0.1,9.7,.,.
COc1cccc(NC(=O)CN(C)C(=O)CNC(=O)c2ccc(Oc3ccccc3)cc2)c1,0.8,1.2,11.1,2.2,-4.4,.,.
C=CCNc1nc2c(c(=O)n(C)c(=O)n2C)n1Cc1ccc(F)cc1,-1.8,10.7*,-2.4,5.6,8.9,-4.2,0.7
O=C(NNc1nc2ccc(F)cc2s1)c1cccc(F)c1,3.0,0.4,22.8,28.4,42.1,.,.
COc1ccc(/C=C/C(=O)Nc2ccccc2C(=O)O)cc1,-2.3,0.4,-0.3,-39.5,-43.0,.,.
CCOc1ccc(NC(=O)C(CC(=O)O)Cc2ccc(Br)cc2)cc1 (stereo unspecified),1.4,2.1,0.0,-9.6,-0.9,.,.
O=C1CC(c2ccco2)Sc2nc3ccccc3n21 (stereo unspecified),0.9,8.3*,19.7,2.2,4.9,84.3*,22.1*
COc1ccc(Oc2nnnn2-c2ccccc2)cc1,0.2,3.4,3.6,18.0,2.5,.,.
CCC(=O)N/C(N)=N/c1nc2ccccc2o1,5.4*,7.8*,-1.4,1.8,5.3,113.2*,37.4*
O=C(NCc1ccccc1)C(c1ccc(F)cc1)N(C(=O)c1csnn1)c1ccccc1 (stereo unspecified),1.4,-1.3,4.4,4.3,12.1,.,.
C=CCN1CCC(=O)C(C(=O)OCC)=C1C(=O)OCC,-1.4,-3.9,.,.,.,.,.
COC(=O)C1=C(C)N(C)C(=O)NC1c1cc(Cl)c(O)c(OC)c1 (stereo unspecified),-0.1,7.8*,2.1,13.5,20.2,9.8,11.8*
NC(=S)NN=C1c2ccccc2-c2cc(Br)ccc21,-3.6,10.5*,.,.,.,16.6,13.6*
Nc1ncnc2c1ncn2C1OC(C(=O)NC2CC2)C(O)C1O (stereo unspecified),-0.2,9.7*,-2.3,.,.,25.9*,14.9*
